Experimental data from PubChem BioAssay (NCI).
This is part of a sample that, as a whole, favours compounds with a hit. Of some 83,000 tested, about 20% had one in any assay.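 Note: values are percent growth. 100 is the growth of untreated cells, values between 100 and 0 indicate rising inhibition; between -100 and 0 indicates cell death.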 Values without a mark were called inactive. Active and inactive are the calls of the source. The calls were made as follows: active = growth percent below 10; inactive = the rest.

What was measured:
Test in all cases: NCI-60 one-dose screen, 48 h (100 = growth as untreated, 0 = no growth, -100 = all killed)
Settings in all cases: 10 µM unless noted
NCI-H23 lung = tested on: NCI-H23 lung
NCI-H226 lung = tested on: NCI-H226 lung
NCI-H322M lung = tested on: NCI-H322M lung
HOP-62 NSCLC = tested on: HOP-62 NSCLC
NCI-H460 lung = tested on: NCI-H460 lung
HOP-92 NSCLC = tested on: HOP-92 NSCLC
NCI-H522 lung = tested on: NCI-H522 lung
786-0 renal = tested on: 786-0 renal
COLO 205 colon = tested on: COLO 205 colon
A549/ATCC NSCLC = tested on: A549/ATCC NSCLC

SMILES | growth (NCI-H23 lung) | growth (NCI-H226 lung) | growth (NCI-H322M lung) | growth (HOP-62 NSCLC) | growth (NCI-H460 lung) | growth (HOP-92 NSCLC) | growth (NCI-H522 lung) | growth (786-0 renal) | growth (COLO 205 colon) | growth (A549/ATCC NSCLC)
Cc1ccc(C2=Nc3c(N)nc(N)nc3NC(c3cccc(Nc4ccnc5cc(C(F)(F)F)ccc45)c3)C2)cc1 (configuration not stated) | 39.4% | 80.7% | 54.8% | 34.1% | 11.7% | 28.3% | 11.9% | 20.9% | 7.09% (active) | –
FC(F)(F)c1cccc(-c2nnn(Cc3cc(-c4cccc(Cl)c4)no3)n2)c1 | 102% | 101% | 111% | 108% | 103% | 100% | 99.6% | 105% | 112% | –
CO[C@H]1/C=C/O[C@@]2(C)Oc3c(C)c(O)c4c(O)c(c5c(nc6cc(C)ccn65)c4c3C2=O)NC(=O)/C(C)=C\C=C\[C@H](C)[C@H](O)[C@@H](C)C(O)[C@@H](C)[C@H](OC(C)=O)[C@@H]1C (some centres not stated) | 99.6% | 96.1% | 97.4% | 3.22% (active) | 114% | 98.7% | 91.1% | 95.3% | 0.546% (active) | –
c1ccc(-c2nc(N3CCNCC3)c3oc(-c4ccccc4)nc3n2)cc1 | -66.8% (active) | -41.6% (active) | -95.1% (active) | -67.9% (active) | -81.1% (active) | -53.1% (active) | -28.3% (active) | -74.1% (active) | -39.7% (active) | –
O=C(CSc1nnc(-c2cc(-c3ccc(Cl)cc3)nc3ccccc23)n1-c1ccccc1)Nc1ccc(Cl)cc1 | 99.7% | 95% | 102% | 114% | 100% | 111% | 93.4% | 96.8% | 115% | –
Cc1nn(C)c2ncnc(Nc3ccccc3Br)c12 | 101% | 96.3% | 106% | 101% | 106% | 104% | 98.7% | 97.8% | 119% | –
Oc1ccc(C(c2ccc(O)cc2)c2ccc(Cl)cn2)cc1 | -4.57% (active) | -31% (active) | -18.9% (active) | 61.9% | 103% | -8.51% (active) | 57.6% | 86.8% | 4.91% (active) | 52.1%
COc1ccc(NC(=O)CSc2oc(-c3ccccc3)nc2S(=O)(=O)c2ccc(Cl)cc2)c(OC)c1 | 73% | 1.45% (active) | 83% | 51% | 44.7% | 39.6% | 41.4% | 35.7% | 82.4% | –
c1ccc(Cn2cc3c(c2)-c2nc(Nc4ccccc4)ncc2CC3)cc1 | 71.7% [100 µM] | 87.1% [100 µM] | 78.2% [100 µM] | 85.8% [100 µM] | 82.7% [100 µM] | 50.4% [100 µM] | 80% [100 µM] | 97.3% [100 µM] | 106% [100 µM] | –
C#CCOc1ccc(C2=NN(C)C3N=C(Cl)c4ncn(C)c4N23)cc1OCC#C (configuration not stated) | 89.7% | 83.4% | 90.2% | 95.5% | 105% | 79.8% | 87.3% | 105% | 102% | –
C=C1CC[C@@H]2[C@](C)(COC(C)=O)[C@H](OC(C)=O)CC[C@@]2(C)[C@@H]1CC(Nc1ccc(S(=O)(=O)Nc2nccc(C)n2)cc1)C1=CCOC1=O (some centres not stated) | 48.4% | -12.1% (active) | 64.8% | 156% | 46.9% | 71.6% | -50.6% (active) | 32.5% | 9.64% (active) | 63.4%
CC(C)=CC(=O)C1C(=O)c2ccccc2C1=O | 96.4% | 97.9% | 92.1% | 102% | 102% | 88.5% | 87.2% | 105% | 115% | –
CCOC(=O)/C(=C\c1ccccc1Cl)P(=O)(OCC)OCC | 46.6% | 66.4% | 75.4% | 118% | 61.9% | 60% | 34% | 75.8% | 52.9% | –
CCOC(=O)CC1CSC(N/N=C/c2ccc(O)cc2)=N1 (configuration not stated) | 102% | 105% | 98.6% | 91% | 112% | 80.3% | 97% | 89.9% | 111% | –
CC(C)(C)n1cc(-c2ccnc(NCCNS(=O)(=O)c3ccc(Br)cc3)c2)c(-c2cccc(O)c2)n1 | 35.2% | 45.4% | 62.7% | 61.1% | 1.07% (active) | 18.5% | 16.7% | 21.2% | -74.9% (active) | 28.9%
CCN1CCN(c2nc(NNC(=O)c3ccc(OC)cc3)nc(N3CCN(C(c4ccccc4)c4ccccc4)CC3)n2)CC1 | 53.3% | 71.9% | 84.1% | 83.6% | -6.88% (active) | 58.7% | 85.3% | 22.9% | -8.98% (active) | –
COc1cc(-c2ccc(-c3ccc(C(=N)N)s3)s2)cc(OC)c1OC | 71.5% | 89.4% | 69.1% | 69.9% | 17.3% | 33.6% | 61.5% | 9.32% (active) | -61.8% (active) | –
C(CCCSC1=NCCN1)CCSC1=NCCN1 | 94.8% | 107% | 113% | 93.1% | 110% | 41.4% | 103% | 97% | 121% | –
O=C1NC(=O)C(=Cc2cc(-c3ccc(Cl)cc3)n(-c3ccccc3)n2)C(=O)N1 | 99.3% | 82.5% | 94% | 99.4% | 98.6% | 94.4% | 103% | 82.5% | 108% | –
COc1ccccc1NC(=O)n1c(=O)cc(C)c2ccc(O)cc21 | 102% | 93.5% | 103% | 102% | 111% | 88.9% | 96.2% | 115% | 110% | –
COc1cccc(NC(=O)c2sc3nc(C)c(C(=O)c4ccccc4)cc3c2N)c1 | 101% | 93.9% | 84.3% | 89.7% | 61.2% | 86.9% | 92.5% | 89% | 107% | –
C#CCOc1cccc(Nc2c(Cl)c(CCl)nc3ccc(Oc4ccccc4)cc23)c1 | 64.2% | 72.3% | 83.7% | 93.1% | 96.2% | 64.2% | -6.45% (active) | 17.7% | 83.2% | –
C#Cc1ccc(NC(=O)Cc2ccc(/C=C/C(=O)c3nccn3C)cc2)cc1 | 40.4% | 90.6% | 57.6% | 48.3% | 22.6% | 96.5% | 68.1% | 30% | 66% | 74.6%
COc1ccc(NC(=O)c2sc3nc(C)c(C(=O)c4ccccc4)cc3c2N)cc1 | 96.1% | 97.2% | 64.7% | 97.7% | 61.3% | 111% | 80.8% | 96.4% | 108% | –
CCN=c1sc2c(n1NC(=O)c1cc3ccc1CCc1ccc(cc1)CC3)C(=O)c1ccccc1C2=O | -32.1% (active) | 73% | 80.5% | -58.6% (active) | 9.62% (active) | – | -34.8% (active) | -90.4% (active) | 42.6% | -38.8% (active)
O=C(CNc1ncco1)Nc1ccc(S(=O)(=O)c2ccc(NC(=O)CNc3ncco3)cc2)cc1 | 4.33% (active) | -17.7% (active) | 75.2% | 32.7% | -60.4% (active) | – | -96.9% (active) | 20.9% | -59.9% (active) | 6.88% (active)
COc1ccc(C2=NN3C(C2)c2cc(Br)ccc2OC3c2ccncc2)cc1 (configuration not stated) | 81.8% | 92.7% | 76.4% | 79.9% | 59.4% | – | 60% | 92.6% | 110% | 71.7%
